PubChem BioAssay (NCATS)
Results filed as inconclusive are left out. A call without a number means that no potency is given here. Activity calls are given as the source filed them. Calls come from the whole dose curve; as a rule, active = well fitted curve in the direction sought with a large enough effect; inconclusive = small, poorly fitted or top-dose-only effect, or another doubt; inactive = no such curve, though single readings can be large; an effect the other way counts as inactive or inconclusive.

What was measured:
[1] = S16 Schwann cell viability assay (CellTiter-Glo assay) (AID 624031);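 note: native untransfected S16 rat Schwann cells; cellular ATP luminescence as a viability measure; nearly all actives have a fitted effect of over 70% in size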
Summary of the method: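 Following overnight culture in 10% FBS DMEM, parental S16 rat Schwann cells are dosed for 24 h at 37 °C. Viability is read as CellTiter-Glo luminescence and expressed as % activity relative to DMSO (0%) and no-cell wells.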

3D7 = assay: qHTS profiling for inhibitors of Plasmodium falciparum proliferation (AID 504749); note: nearly all actives have a fitted effect of over 60% in size; note: potency is the fitted concentration of half-maximal effect; conditions: P. falciparum in erythrocytes, SYBR Green DNA, 72 h; series mostly up to 12.8 µM
Summary of the method: (§1)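 SYBR Green fluorescence of parasite DNA, read after lysis and overnight dark incubation, measured growth over 72 h in erythrocyte culture at 0.3% parasitemia and 2.5% hematocrit. Data normalised to DMSO and 0.29 uM artemisinin, with plate-drift correction.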

ATS189 = assay: as above; conditions: P. falciparum in erythrocytes, SYBR Green DNA, 72 h; series mostly up to 12.8 µM
Summary of the method: as §1

CP191 = assay: as above; conditions: P. falciparum in erythrocytes, SYBR Green DNA, 72 h; series mostly up to 12.8 µM
Summary of the method: as §1

CP201 = assay: as above; conditions: P. falciparum in erythrocytes, SYBR Green DNA, 72 h; series mostly up to 12.8 µM
Summary of the method: as §1

CP217 = assay: as above; conditions: P. falciparum in erythrocytes, SYBR Green DNA, 72 h; series mostly up to 12.8 µM
Summary of the method: as §1

CP237 = assay: as above; conditions: P. falciparum in erythrocytes, SYBR Green DNA, 72 h; series mostly up to 12.8 µM
Summary of the method: as §1

CP256 = assay: as above; conditions: P. falciparum in erythrocytes, SYBR Green DNA, 72 h; series mostly up to 12.8 µM
Summary of the method: as §1

CP315 = assay: as above; conditions: P. falciparum in erythrocytes, SYBR Green DNA, 72 h; series mostly up to 12.8 µM
Summary of the method: as §1

CP329 = assay: as above; conditions: P. falciparum in erythrocytes, SYBR Green DNA, 72 h; series mostly up to 12.8 µM
Summary of the method: as §1

DIV14 = assay: as above; conditions: P. falciparum in erythrocytes, SYBR Green DNA, 72 h; series mostly up to 12.8 µM
Summary of the method: as §1

ECU = assay: as above; conditions: P. falciparum in erythrocytes, SYBR Green DNA, 72 h; series mostly up to 12.8 µM
Summary of the method: as §1

FAB9 = assay: as above; conditions: P. falciparum in erythrocytes, SYBR Green DNA, 72 h; series mostly up to 12.8 µM
Summary of the method: as §1

JCK = assay: as above; conditions: P. falciparum in erythrocytes, SYBR Green DNA, 72 h; series mostly up to 12.8 µM
Summary of the method: as §1

N140 = assay: as above; conditions: P. falciparum in erythrocytes, SYBR Green DNA, 72 h; series mostly up to 12.8 µM
Summary of the method: as §1

PAD = assay: as above; conditions: P. falciparum in erythrocytes, SYBR Green DNA, 72 h; series mostly up to 12.8 µM
Summary of the method: as §1

PC49 = assay: as above; conditions: P. falciparum in erythrocytes, SYBR Green DNA, 72 h; series mostly up to 12.8 µM
Summary of the method: as §1

TAB113 = assay: as above; conditions: P. falciparum in erythrocytes, SYBR Green DNA, 72 h; series mostly up to 12.8 µM
Summary of the method: as §1

TAB165 = assay: as above; conditions: P. falciparum in erythrocytes, SYBR Green DNA, 72 h; series mostly up to 12.8 µM
Summary of the method: as §1

W2 = assay: as above; conditions: P. falciparum in erythrocytes, SYBR Green DNA, 72 h; series mostly up to 12.8 µM
Summary of the method: as §1

Row | Structure (SMILES) | outcome [1] | Potency (3D7) | Potency (ATS189) | Potency (CP191) | Potency (CP201) | Potency (CP217) | Potency (CP237) | Potency (CP256) | Potency (CP315) | Potency (CP329) | Potency (DIV14) | Potency (ECU) | Potency (FAB9) | Potency (JCK) | Potency (N140) | Potency (PAD) | Potency (PC49) | Potency (TAB113) | Potency (TAB165) | Potency (W2)
1 | CC(=O)C[C@H](c1ccc([N+](=O)[O-])cc1)c1c(O)c2ccccc2oc1=O | inactive | inactive | inactive | inactive | inactive | inactive | inactive | inactive | inactive | inactive | inactive | inactive | inactive | inactive | inactive | inactive | inactive | inactive | inactive | inactive
2 | CCCCC[C@H](O)/C=C\[C@H]1[C@H](C/C=C\CCCC(=O)O)[C@@H](O)C[C@H]1O (tested in a mixture with another compound) | inactive | inactive | inactive | inactive | inactive | inactive | inactive | inactive | inactive | inactive | inactive | inactive | inactive | inactive | inactive | inactive | inactive | inactive | inactive | inactive
3 | C[C@H](C(=O)O)c1cccc(Oc2ccccc2)c1 |  | inactive | inactive | inactive | inactive | inactive | inactive | inactive | inactive | inactive | inactive | inactive | inactive | inactive | inactive | inactive | inactive | inactive | inactive | inactive
4 | COc1ccc(OC)c([C@H](O)CNC(=O)CN)c1 | inactive | inactive | inactive | inactive | inactive | inactive | inactive | inactive | inactive | inactive | inactive | inactive | inactive | inactive | inactive | inactive | inactive | inactive | inactive | inactive
5 | Cc1ncc([N+](=O)[O-])n1C[C@H](O)CCl | inactive | inactive | inactive | inactive | inactive | inactive | inactive | inactive | inactive | inactive | inactive | inactive | inactive | inactive | inactive | inactive | inactive | inactive | inactive | inactive
6 | CC(=C(CCOP(=O)(O)O)SC(=O)c1ccccc1)N(C=O)Cc1cnc(C)nc1N | inactive | inactive | inactive | inactive | inactive | inactive | inactive | inactive | inactive | inactive | inactive | inactive | inactive | inactive | inactive | inactive | inactive | inactive | inactive | inactive
7 | Cn1nnnc1SCC1=C(C(=O)O)N2C(=O)[C@@H](NC(=O)[C@@H](O)c3ccccc3)[C@@H]2SC1 | inactive | inactive | inactive | inactive | inactive | inactive | inactive | inactive | inactive | inactive | inactive | inactive | inactive | inactive | inactive | inactive | inactive | inactive | inactive | inactive
8 | O=C1O[C@@H]([C@@H](O)CO)[C@@H](O)[C@H]1O |  | inactive | inactive | inactive | inactive | inactive | inactive | inactive | inactive | inactive | inactive | inactive | inactive | inactive | inactive | inactive | inactive | inactive | inactive | inactive
9 | CN[C@H]1[C@@H](O)[C@@H](NC)[C@@H]2O[C@@]3(O)C(=O)C[C@@H](C)O[C@H]3O[C@H]2[C@H]1O | inactive | inactive | inactive | inactive | inactive | inactive | inactive | inactive | inactive | inactive | inactive | inactive | inactive | inactive | inactive | inactive | inactive | inactive | inactive | inactive
10 | CC(=O)OCC(=O)[C@@]12OC(C)(C)O[C@@H]1C[C@H]1[C@H]3C[C@H](F)C4=CC(=O)C=C[C@@]4(C)[C@]3(F)[C@H](O)C[C@@]12C | inactive | inactive | inactive | inactive | inactive | inactive | inactive | inactive | inactive | inactive | inactive | inactive | inactive | inactive | inactive | inactive | inactive | inactive | inactive | inactive
11 | CCCC(=O)Nc1ccc(OC[C@@H](O)CNC(C)C)c(C(C)=O)c1 | inactive |  |  |  |  |  |  |  |  |  |  |  |  |  |  |  |  |  |  | 
12 | O=C(N/N=C\c1ccc([N+](=O)[O-])o1)c1ccc(O)cc1 |  | 1.58 µM (active) | 3.16 µM (active) | 3.16 µM (active) | 5.73 µM (active) | 3.55 µM (active) | 2.51 µM (active) | 3.55 µM (active) | 5.73 µM (active) | 5.73 µM (active) | 3.22 µM (active) | 1.78 µM (active) | 3.16 µM (active) | 3.98 µM (active) | 3.16 µM (active) | 2.51 µM (active) | 2.24 µM (active) | 3.16 µM (active) | 3.16 µM (active) | 1.81 µM (active)
